Measured values from PubChem BioAssay (EPA / NIEHS).
Results filed as inconclusive are left out. Activity calls are given as the source filed them. Rule for the calls: active = hit-call score of the fitted dose curve at least 0.9, where 1 is the maximum; inconclusive = response in the unintended direction; inactive = score below 0.9.

test: Tanguay_ZF_120hpf_BRAI_legacy: (Legacy) Oregon State University Tanguay Lab 120 Hour Post-fertilization zebrafish Assay for Brain Malformation (AID 2283641)
How it was run: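 Brain malformation in Tropical 5D zebrafish was recorded as a binary endpoint after static compound exposure from early development to 120 hpf at 28C. Activity was analysed against DMSO as negative control.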

Structure (SMILES) | AC50 | outcome
FC(F)C(F)(F)OCC(Cn1cncn1)c1ccc(Cl)cc1Cl (stereo unspecified) | 13.7 µM (active) | 
CCc1cccc(C)c1N(C(=O)CCl)C(C)COC (stereo unspecified) |  | inactive
COP(=O)(OC)C(O)C(Cl)(Cl)Cl (stereo unspecified) |  | inactive
CCCCOC(=O)c1ccccc1C(=O)O |  | inactive
COc1cccc(C(=O)NN(C(=O)c2cc(C)cc(C)c2)C(C)(C)C)c1C |  | inactive
C#CCC1=C(C)C(OC(=O)C2C(C=C(C)C)C2(C)C)CC1=O (stereo unspecified) |  | inactive
CON=C(C(=O)OC)c1ccccc1CON=C(C)c1cccc(C(F)(F)F)c1 | 6.64 µM (active) | 
Cc1cc(C2CC2)nc(Nc2ccccc2)n1 |  | inactive
CCCSP(=O)(OCC)Oc1ccc(Br)cc1Cl (stereo unspecified) |  | inactive
CC1(C(=O)Nc2ccc(O)c(Cl)c2Cl)CCCCC1 |  | inactive
COP(=O)(NC(C)=O)SC (stereo unspecified) |  | inactive

test: Tanguay_ZF_120hpf_SOMI_legacy: (Legacy) Oregon State University Tanguay Lab 120 Hour Post-fertilization zebrafish Assay for Somite Malformation (AID 2283647)
How it was run: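 5D WT zebrafish; chorion removed 4 hpf; 1 embryo/well from 6 hpf; static exposure to 120 hpf, 28C, 0.64% DMSO final. Endpoint: somite malformation, binary, brightfield. Mortality excluded.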

Structure (SMILES) | outcome | AC50
CCOP(=O)(NC(C)C)Oc1ccc(SC)c(C)c1 (stereo unspecified) | inactive | 
CCOP(=S)(OCC)Oc1ccc2c(C)c(Cl)c(=O)oc2c1 | inactive | 
CC(=NC#N)N(C)Cc1ccc(Cl)nc1 | inactive | 
CN(C)NC(=O)CCC(=O)O | inactive | 
FC(F)C(F)(F)OCC(Cn1cncn1)c1ccc(Cl)cc1Cl (stereo unspecified) |  | 48.5 µM (active)
CCc1cccc(C)c1N(C(=O)CCl)C(C)COC (stereo unspecified) | inactive | 
COP(=O)(OC)C(O)C(Cl)(Cl)Cl (stereo unspecified) | inactive | 
CC(C)=CC1C(C(=O)OCN2C(=O)C3=C(CCCC3)C2=O)C1(C)C (stereo unspecified) | inactive | 
CC(C)N(C(=O)SCC(Cl)=C(Cl)Cl)C(C)C | inactive | 
CCCCOC(=O)c1ccccc1C(=O)O | inactive | 
CCC(=O)Nc1ccc(Cl)c(Cl)c1 | inactive | 
COc1cccc(C(=O)NN(C(=O)c2cc(C)cc(C)c2)C(C)(C)C)c1C | inactive | 
S=C1NCCN1 | inactive | 
CCCCSP(=O)(SCCCC)SCCCC | inactive | 
C#CCC1=C(C)C(OC(=O)C2C(C=C(C)C)C2(C)C)CC1=O (stereo unspecified) | inactive | 
CCOC(=O)CC(SP(=O)(OC)OC)C(=O)OCC (stereo unspecified) | inactive | 
CON=C(C(=O)OC)c1ccccc1CON=C(C)c1cccc(C(F)(F)F)c1 | inactive | 
CCOP(=S)(OCC)Oc1ccc([N+](=O)[O-])cc1 | inactive | 
C[Si](Cn1cncn1)(c1ccc(F)cc1)c1ccc(F)cc1 |  | 47.7 µM (active)
CCC(CC)Nc1c([N+](=O)[O-])cc(C)c(C)c1[N+](=O)[O-] | inactive | 
O=c1ccc(=O)[nH][nH]1 | inactive | 
CCCSP(=O)(OCC)Oc1ccc(Br)cc1Cl (stereo unspecified) | inactive | 
CC1(C(=O)Nc2ccc(O)c(Cl)c2Cl)CCCCC1 | inactive | 
CNC(=O)ON=C(SC)C(=O)N(C)C | inactive | 
Nc1nc(N)nc(NC2CC2)n1 | inactive | 
CSC1=N[C@@](C)(c2ccccc2)C(=O)N1Nc1ccccc1 | inactive | 
N#CSCSC#N | inactive | 
COP(=O)(NC(C)=O)SC (stereo unspecified) | inactive | 
CCCOCC(=Nc1ccc(Cl)cc1C(F)(F)F)n1ccnc1 | inactive | 
C#CC(C)(C)NC(=O)c1cc(Cl)cc(Cl)c1 | inactive | 
